Test results as given in PubChem BioAssay.
The source made the active and inactive calls.

Experiments:
[1] = test system: Human papillomavirus type 1a protein E7 (residues 44-93); assay: small molecules binding HPV E7 44-93 – biochemical, small-molecule microarray, residues 44-93, 635 nm fluorescence, primary screen (AID 1108); conditions: fluorescence 635 nm, higher = more signal;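 further: E7 fragment applied at 1 µg/mL in TBST for 1 h at 4 C; score combines spot fluorescence with its signal to noise ratio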
[2] = hepatitis C replication reporter changes, two-sided – Huh7 cells, luciferase reporter, HCV replication inhibitor project, primary screen (AID 1109); conditions: Huh7 HCV replicon luciferase reporter, 48 h; higher = more signal;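 further: huh7 hepatoma cells harbouring a luciferase neomycin HCV replicon reporter; luciferase luminescence as measure of HCV replicon replication; test concentration not given here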
[3] = molecular target: Left-right determination factor 2 (Homo sapiens) (UniProt O00292); assay: small molecules binding LEFTY2 protein – biochemical, small-molecule microarray, 635 nm fluorescence scan, primary screen (AID 1110); conditions: higher = more signal
[4] = molecular target: Calmodulin-1 (Homo sapiens) (UniProt P0DP23); assay: small molecules binding calmodulin-1 with EGTA – biochemical, small-molecule microarray, Cy5-labelled CALM1, profiling panel (AID 1111); conditions: Cy5-CALM1 binding fluorescence, higher = more signal;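 further: labelled calmodulin applied in Tris saline Tween buffer holding calcium plus EGTA and DTT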
[5] = molecular target: Calmodulin-1 (Homo sapiens) (UniProt P0DP23); assay: small molecules binding Ca-loaded calmodulin-1 – biochemical, small-molecule microarray, Cy5-labelled CALM1, plus calcium, artefact control for SMM control-protein annotation, profiling panel (AID 1112); conditions: Cy5-CALM1 binding fluorescence, higher = more signal;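 further: score merges spot fluorescence with signal to noise from triplicate slides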
[6] = probe aWnt5a binding to arrayed compounds – biochemical, biotinylated probe, 635/667 nm fluorescence, primary screen (AID 1113); conditions: small-molecule microarray, higher = more signal;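 further: score merges 667 nm fluorescence intensity with signal-to-noise per printed feature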
[7] = probe aShh binding to arrayed compounds – biochemical, biotinylated probe, 635/667 nm fluorescence, primary screen (AID 1114); conditions: small-molecule microarray, higher = more signal;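 further: probe is biotin-labelled aShh protein from a stem cell growth factor screen; measures binding of labelled protein to compounds printed on the slide; score merges feature fluorescence at 667 nm with signal-to-noise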
[8] = probe aNog binding to arrayed compounds – biochemical, biotinylated probe, 635/667 nm fluorescence, primary screen (AID 1115); conditions: small-molecule microarray, higher = more signal;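 further: probe is biotinylated aNog protein used at 0.15 µg/mL for 1 h at 4 C; z-score combines 667 nm fluorescence of each spot with its signal to noise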
[9] = molecular target: Torsin-1A-interacting protein 1 (Homo sapiens) (UniProt Q5JTV8); assay: compound microarray binding of lysate hLAP1 – cell lysate, small-molecule microarray, COS7 lysate, 635/667 nm fluorescence, primary screen (AID 1116); conditions: 635 nm fluorescence, higher = more signal
[10] = molecular target: Alpha-bungarotoxin (Bungarus multicinctus) (UniProt P60615); assay: compounds binding labelled alpha-BTX control protein – biochemical, small-molecule microarray, Alexa647 label, 635/667 nm fluorescence, artefact control for SMM control protein annotation, profiling panel (AID 1117); conditions: alpha-BTX-A647 binding fluorescence, higher = more signal
Albumin (Bos taurus) = Albumin (Bos taurus) (UniProt P02769); assay: compounds binding labelled BSA control protein – biochemical, small-molecule microarray, Alexa647 label, 635/667 nm fluorescence, artefact control for SMM control protein annotation, profiling panel (AID 1118); conditions: BSA-A647 binding, fluorescence 635 nm, higher = more signal;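 further: score merges 667 nm emission intensity and signal-to-noise per printed compound spot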
[11] = probe aXIP binding to arrayed compounds – biochemical, NeuroSMM set, 635/667 nm fluorescence, primary screen (AID 1119); conditions: small-molecule microarray, higher = more signal, called active from +8 up or from −8 down;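 further: probe is the protein aXip251-270 applied at 1 µg/mL to compound-printed slides; binding of probe to printed compounds measured as 667 nm fluorescence plus signal to noise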
[12] = probe aNOTCH3 binding on compound microarray – biochemical, small-molecule microarray, 635/667 nm fluorescence, primary screen (AID 1120); conditions: higher = more signal;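 further: probe is a biotin-tagged antibody raised against NOTCH3 rather than NOTCH3 protein; score merges spot fluorescence near 667 nm with spot signal to noise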
[13] = probe aNOTCH2 binding on compound microarray – biochemical, small-molecule microarray, 635/667 nm fluorescence, primary screen (AID 1121); conditions: higher = more signal;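 further: score merges feature fluorescence read at 667 nm with its signal to noise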
[14] = molecular target: Carbonic anhydrase 2 (Homo sapiens) (UniProt P00918); assay: compounds binding carbonic anhydrase 2 – biochemical, small-molecule microarray, Alexa647-labelled CAII, profiling panel (AID 1122); conditions: CAII-A647 binding fluorescence, higher = more signal
[15] = COS7 lysate on small-molecule microarray, probe aHis, 635 nm (AID 1123); conditions: COS7 cell lysate, fluorescence, higher = more signal;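 further: z-score combines 667nm fluorescence intensity with signal-to-noise per printed compound spot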
[16] = probe aLAP1 signal on lysate-treated microarray – cell lysate, small-molecule microarray, COS7 lysate, primary screen (AID 1124); conditions: probe aLAP1, fluorescence, higher = more signal;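 further: lysate comes from COS7 cells expressing LAP1 and is applied at 0.3 µg/mL; score merges spot fluorescence near 667 nm with signal-to-noise over triplicate slides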
Sam68 (KHDRBS1) = assay: compounds binding KHDRBS1 protein – biochemical, small-molecule microarray, 635 nm fluorescence, primary screen (AID 1125); conditions: higher = more signal;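 further: score merges 667 nm channel intensity with signal to noise over triplicate slides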
[17] = test system: Chordin-like protein 2 (CHRDL2); assay: compounds binding chordin-like 2 – biochemical, small-molecule microarray, 635 nm fluorescence, primary screen (AID 1126); conditions: fluorescence 635 nm, higher = more signal;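 further: printed compound slides probed with Chrdl2 protein at 4 µg/mL for 1 h at 4 C; score merges 667 nm emission intensity with signal to noise over three replicate slides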
[18] = molecular target: Concanavalin-A (Canavalia ensiformis) (UniProt P02866); assay: compounds binding concanavalin A lectin – biochemical, small-molecule microarray, Alexa647 label, 635 nm, artefact control for SMM control protein annotation, primary screen (AID 1127); conditions: ConA-A647 binding fluorescence, higher = more signal;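 further: z combines 667 nm emission intensity with signal-to-noise across three replicate slides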
Concanavalin-A (Canavalia ensiformis), sequence (P02866 whole entry, looked up): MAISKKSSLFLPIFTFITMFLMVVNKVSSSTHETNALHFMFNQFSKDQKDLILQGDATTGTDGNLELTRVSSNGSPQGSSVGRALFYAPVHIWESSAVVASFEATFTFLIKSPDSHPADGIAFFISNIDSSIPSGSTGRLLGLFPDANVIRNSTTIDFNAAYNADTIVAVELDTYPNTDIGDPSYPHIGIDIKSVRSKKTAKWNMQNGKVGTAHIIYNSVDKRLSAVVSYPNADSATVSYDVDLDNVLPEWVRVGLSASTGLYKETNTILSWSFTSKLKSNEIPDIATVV

Albumin (Bos taurus), sequence (P02769 whole entry, looked up): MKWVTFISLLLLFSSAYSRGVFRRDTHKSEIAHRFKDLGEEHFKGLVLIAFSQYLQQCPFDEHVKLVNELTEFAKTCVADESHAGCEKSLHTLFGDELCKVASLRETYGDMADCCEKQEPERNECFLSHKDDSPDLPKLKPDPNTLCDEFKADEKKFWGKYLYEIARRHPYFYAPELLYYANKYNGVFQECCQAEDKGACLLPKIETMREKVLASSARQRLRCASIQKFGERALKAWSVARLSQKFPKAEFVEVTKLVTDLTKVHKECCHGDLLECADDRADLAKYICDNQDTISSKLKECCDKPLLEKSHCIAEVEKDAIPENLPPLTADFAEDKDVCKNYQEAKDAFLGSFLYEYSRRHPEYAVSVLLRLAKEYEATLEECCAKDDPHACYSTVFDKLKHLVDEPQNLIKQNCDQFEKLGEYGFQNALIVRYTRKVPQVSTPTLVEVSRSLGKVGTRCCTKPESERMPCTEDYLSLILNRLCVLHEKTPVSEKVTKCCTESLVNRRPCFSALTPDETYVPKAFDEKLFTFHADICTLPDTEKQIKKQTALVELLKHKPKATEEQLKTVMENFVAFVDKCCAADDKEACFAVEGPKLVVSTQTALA
Alpha-bungarotoxin (Bungarus multicinctus), sequence (P60615 whole entry, looked up): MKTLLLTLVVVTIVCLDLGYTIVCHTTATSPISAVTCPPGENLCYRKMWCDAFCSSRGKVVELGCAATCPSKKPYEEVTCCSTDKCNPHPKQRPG
Torsin-1A-interacting protein 1 (Homo sapiens), sequence (Q5JTV8 whole entry, looked up): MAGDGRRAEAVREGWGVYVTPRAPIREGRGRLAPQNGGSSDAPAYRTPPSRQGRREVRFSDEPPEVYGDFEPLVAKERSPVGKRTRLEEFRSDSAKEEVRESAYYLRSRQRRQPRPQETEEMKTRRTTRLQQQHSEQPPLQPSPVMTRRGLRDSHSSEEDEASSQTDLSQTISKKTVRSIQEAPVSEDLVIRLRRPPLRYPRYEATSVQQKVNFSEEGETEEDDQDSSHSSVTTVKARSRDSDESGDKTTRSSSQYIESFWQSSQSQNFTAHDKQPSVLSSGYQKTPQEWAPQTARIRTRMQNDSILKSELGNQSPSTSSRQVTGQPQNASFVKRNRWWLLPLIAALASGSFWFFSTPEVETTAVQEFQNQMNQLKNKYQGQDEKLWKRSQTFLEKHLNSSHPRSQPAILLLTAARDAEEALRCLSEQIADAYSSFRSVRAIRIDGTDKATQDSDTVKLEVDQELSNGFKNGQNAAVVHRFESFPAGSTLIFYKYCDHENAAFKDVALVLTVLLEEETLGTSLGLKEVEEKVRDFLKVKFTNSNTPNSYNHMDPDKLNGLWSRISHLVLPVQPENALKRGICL
Left-right determination factor 2 (Homo sapiens), sequence (O00292 whole entry, looked up): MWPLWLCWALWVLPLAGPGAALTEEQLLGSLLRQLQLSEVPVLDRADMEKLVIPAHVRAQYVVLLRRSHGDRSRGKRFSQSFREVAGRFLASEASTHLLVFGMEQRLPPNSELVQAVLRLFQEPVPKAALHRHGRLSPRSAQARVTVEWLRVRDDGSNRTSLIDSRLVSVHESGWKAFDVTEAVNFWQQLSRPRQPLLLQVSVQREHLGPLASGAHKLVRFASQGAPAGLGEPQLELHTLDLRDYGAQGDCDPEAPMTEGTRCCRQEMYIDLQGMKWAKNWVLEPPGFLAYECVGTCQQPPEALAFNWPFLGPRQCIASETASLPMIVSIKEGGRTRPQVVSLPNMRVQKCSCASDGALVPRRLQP

| Compound | composite z-score [1] | z-score [2] | composite z-score [3] | composite z-score [4] | composite z-score [5] | composite z-score [6] | composite z-score [7] | composite z-score [8] | composite z-score [9] | composite z-score [10] | composite z-score (Albumin (Bos taurus)) | composite Z-score [11] | composite z-score [12] | composite z-score [13] | composite z-score [14] | composite z-score [15] | composite z-score [16] | composite z-score (Sam68 (KHDRBS1)) | composite z-score [17] | composite z-score [18] |
| --- | --- | --- | --- | --- | --- | --- | --- | --- | --- | --- | --- | --- | --- | --- | --- | --- | --- | --- | --- | --- |
| CCCC=C(CCC)[C@@H](NS(=O)(=O)c1ccccc1)c1ccc(C(F)(F)F)cc1 | 1.37 | -2.28 | 0.0643 | 1.73 | 0.726 | 0.0495 | 0.432 | -0.475 | 1.31 | 1.28 | 0.871 | 0.35 (inactive) | 0.23 | 0.277 | 0.578 | 2.65 | 0.17 | 1.32 | 0.24 | 1.09 |
| COCCCNC(=O)[C@]1(Cc2ccccc2CN=[N+]=[N-])N=C(c2ccc(OCCCO)cc2)O[C@@H]1c1ccccc1CN=[N+]=[N-] | -0.113 | -2.54 | 0.0705 | 1.85 | 0.945 | 0.19 | 0.417 | 1.92 | 2.09 | 1.3 | 0.864 | 0.701 (inactive) | 0.364 | 0.309 | 0.613 | 2.28 | 1.09 | 1.29 | -0.0479 | 1 |
| CC(C)(C)OC(=O)CC[C@@]1(C(=O)N2CCCCC2)N=C(c2ccc(OCCCO)cc2)O[C@@H]1c1ccccc1CN=[N+]=[N-] | 1.46 | -2.36 | 0.0083 | 1.88 | 0.709 | 0.0629 | 0.199 | -0.685 | 2.04 | 2.27 | 1.03 | 0.18 (inactive) | 0.359 | 0.13 | 0.597 | 2.99 | 0.639 | 1.29 | -0.813 | 1.18 |
| O=C1O[C@H](c2ccccc2)[C@H](c2ccccc2)N2[C@H]1[C@@H](C(=O)N1CCN(c3ncccn3)CC1)[C@]1(C(=O)Nc3ccc(C#CCCO)cc31)[C@H]2c1ccccc1OCCO | 1.02 | -1.49 | 0.708 | 1.46 | 0.12 | -0.091 | 0.126 | 0.576 | 0.453 | 1.77 | 0.759 | -0.215 (inactive) | -0.0918 | -0.0533 | 0.556 | 2.03 | 1.38 | 1.3 | 0.231 | 1.11 |
| CN(C)C(=O)[C@@]1(CCS(=O)(=O)c2ccccc2)N=C(c2ccc(OCCCO)cc2)O[C@H]1c1ccccc1CN=[N+]=[N-] | 1.42 | -1.28 | 0.446 | 1.42 | -0.335 | 0.063 | 0.108 | -0.274 | 1.09 | 1.06 | 0.9 | 0.24 (inactive) | 0.167 | -0.0478 | 0.553 | 2.45 | 0.527 | 1.3 | 0.205 | 1.08 |
| O=C1OCC=C[C@H]2OC34C=CCN(CCN5CCOCC5)C(=O)[C@H]3N(CCCCCO)C(=O)[C@@H]4[C@@H]12 (stereo not given in full) | -1.19 | 0.557 | -0.258 | -0.234 | -0.953 | -0.178 | -0.223 | -0.278 | -0.607 | 0.396 | 0.485 | -0.232 (inactive) | 0.0694 | -0.117 | 0.829 | 2.03 | -0.723 | -0.229 | 0.129 | 0.476 |
| C=CC[C@]1(C(=O)NCC(O)CO)N=C(c2ccc(OCCCO)cc2)O[C@H]1c1ccccc1N=[N+]=[N-] (stereo not given in full) | 1.14 | -0.0862 | -0.571 | 1.64 | 0.479 | 0.106 | 1.09 | 1.68 | 2.75 | -0.0575 | 0.933 | 0.171 (inactive) | 0.0876 | 0.132 | 0.766 | 2.78 | 1.41 | 0.645 | -0.451 | -0.0308 |
| C=CC[C@]1(C(=O)N2CCOCC2)N=C(c2ccc(OCCCO)cc2)O[C@H]1c1ccccc1CN=[N+]=[N-] | 1.42 | -1.85 | 0.366 | 1.84 | 0.403 | 0.127 | 0.398 | 1.88 | 1.94 | 0.948 | 0.971 | 0.0707 (inactive) | 0.533 | 0.0402 | 0.385 | 2.92 | 1.64 | 1.29 | -0.321 | 1.15 |
| COC(=O)[C@@]1(Cc2ccc(F)cc2)[C@H]2c3cc(C(=O)N(C)C)n(Cc4ccc(C)c(F)c4F)c3C[C@H]2CN1C(=O)c1ccccc1 | 1.33 | -1.34 | -0.0601 | 1.61 | 0.962 | 0.0037 | 0.141 | -0.0053 | 0.692 | 0.298 | 0.751 | 0.818 (inactive) | 0.243 | 0.0742 | 0.713 | 3.15 | -0.0137 | 1.07 | -0.991 | 0.879 |
| COc1ccc([Si](C)(C)[C@@H]2[C@@H](CCO)O[C@]3(C(=O)N(Cc4ccc(N5C(=O)c6ccccc6Oc6ccccc65)cc4)c4ccccc43)[C@H]2C)cc1 | -0.0261 | -4.95 | -1.16 | 0.322 | 0.751 | -0.0643 | -0.138 | -0.358 | -1.06 | 0.0794 | 0.0104 | 0.441 (inactive) | -0.0984 | -0.106 | -0.104 | 0.232 | -0.398 | -0.345 | -0.968 | 0.187 |
